Measurements reported in PubChem BioAssay (NCATS).
Unmarked numbers belong to inactive results. No rule for the calls is given here.

system: HIV-1 nucleocapsid protein NCp7 (binding to TG oligonucleotide); assay: HIV Nucleocapsid (AID 346); conditions: HIV-1 NC / fluorescein-TGTGTGTG probe, fluorescence polarization;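 also: potency is for inhibitors that block NC binding and lower polarization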
Procedure, shortened: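 Fluorescence polarization binding of 100 nM HIV-1 NC to 10 nM fluorescein-labelled TG4xF oligonucleotide. Buffer was Hepes pH 7.5 with 250mM NaCl, 1uM ZnCl2, TCEP and 2-mercaptoethanol. Compounds were incubated 1 hr at room temperature before the read.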
Potency is read from the fitted curve at half-maximal effect.

Question: How did the Potency turn out when `O=C(c1cnccn1)N1CCC2(CCCN(c3ccc(-c4ccccc4)cc3)C2)CC1` was run?
Answer: > 20 µM

Question: `c1cncc(CNc2ncncc2-c2cccnc2)c1` was tested. Which Potency did it give?
Answer: > 20 µM

Question: Which Potency does the source give for `Cc1cccc(CNc2ncnc3ccc(-c4cccnc4)cc23)c1` here?
Answer: > 20 µM

Question: With `c1ccc(-c2cccc(N3CC4(CCNCC4)C3)c2)cc1` as the compound, how does the Potency read?
Answer: > 20 µM

Question: For `COCC(=O)N1CCC2(CC1)CCN(C(=O)Nc1cccc(C#N)c1)CC2`, which Potency is on record?
Answer: > 20 µM

Question: For `CCNc1ncc2ncc(=O)n(C[C@H]3CCCO3)c2n1`, which Potency is on record?
Answer: > 20 µM

Question: How did the Potency turn out when `COc1ccc(Oc2ncc3nc(-c4cn(C)c5ccccc45)c(=O)n(CCC#N)c3n2)cc1` was run?
Answer: > 20 µM

Question: Which Potency does the source give for `COc1cccc(Cn2c(=O)cnc3cnc(OCc4ccccc4)nc32)c1` here?
Answer: > 20 µM

Question: With `COc1ccccc1CCn1c(=O)c(CCc2ccccc2)nc2cncnc21` as the compound, how does the Potency read?
Answer: > 20 µM

Question: With `COc1ccc2[nH]cc(CCNc3nc(-c4ccc(N(C)C)cc4)nc4ccccc34)c2c1` as the compound, how does the Potency read?
Answer: > 20 µM

Question: `CN(Cc1ccco1)c1nc(-c2cccnc2)nc2ccccc12` was tested. Which Potency did it give?
Answer: > 20 µM

Question: How did the Potency turn out when `CN(C)c1ncc2nc(-c3ccc(F)cc3)c(=O)n(-c3ccccc3)c2n1` was run?
Answer: > 20 µM

Question: For `COc1ccc(-c2nc3cnc(N4CCN(C)CC4)nc3n(CCc3ccccc3)c2=O)cc1`, which Potency is on record?
Answer: > 20 µM

Question: For `N#CCCn1c(=O)c(-c2cccc(C#N)c2)nc2cnc(N3CCOCC3)nc21`, which Potency is on record?
Answer: > 20 µM

Question: How did the Potency turn out when `COCCn1c(=O)c(-c2cccc(C#N)c2)nc2cnc(N3CCN(C)CC3)nc21` was run?
Answer: > 20 µM

Question: How did the Potency turn out when `CN(C)C(=O)c1ccc(-c2nc(N(C)Cc3ccco3)c3ccccc3n2)cc1` was run?
Answer: > 20 µM

Question: With `CN(C)Cc1ccccc1-c1ccc2ncnc(N3CCOCC3)c2c1` as the compound, how does the Potency read?
Answer: > 20 µM

Question: Which Potency does the source give for `COc1ccc(Oc2ncc3nc(-c4ccc(Cl)cc4)c(=O)n(CCC#N)c3n2)cc1` here?
Answer: > 20 µM

Question: For `CC(C)CN1CC2(CCN(C(=O)c3csnn3)CC2)C1`, which Potency is on record?
Answer: > 20 µM

Question: With `O=c1c(CCc2ccccc2)nc2cnc(N3CCNCC3)nc2n1Cc1cccs1` as the compound, how does the Potency read?
Answer: > 20 µM

Question: With `COc1ccc(NC(=O)N2CCCC3(CCN(S(=O)(=O)c4ccccc4)CC3)C2)cc1` as the compound, how does the Potency read?
Answer: > 20 µM

Question: How did the Potency turn out when `COc1ccc(C(=O)N2CCC3(CCCN(C(=O)Nc4cccc(F)c4)C3)CC2)cc1` was run?
Answer: > 20 µM

Question: Which Potency does the source give for `Cc1cccc(CNc2nc(-c3c(C)noc3C)nc3ccccc23)c1` here?
Answer: > 20 µM

Question: Which Potency does the source give for `COCC(=O)N1CCC2(CC1)CN(C(=O)Nc1cccc(C#N)c1)C2` here?
Answer: > 20 µM

Question: Which Potency does the source give for `Cc1cnc(CNc2ncnc3ccc(-c4ccc5c(c4)OCO5)cc23)cn1` here?
Answer: > 20 µM

Question: `O=C(c1csnn1)N1CCC2(CCCN(c3ccncc3)C2)CC1` was tested. Which Potency did it give?
Answer: > 20 µM

Question: Which Potency does the source give for `COc1ccc(Oc2ncc3nc(C)c(=O)n(C4CC4)c3n2)cc1` here?
Answer: > 20 µM

Question: For `COc1ccc(Oc2ncc3ncc(=O)n(C[C@H]4CCCO4)c3n2)cc1`, which Potency is on record?
Answer: > 20 µM

Question: How did the Potency turn out when `CNc1nc(-c2cccc(NS(C)(=O)=O)c2)nc2ccccc12` was run?
Answer: > 20 µM

Question: `O=C(c1ccco1)N1CCC2(CC1)CN(Cc1cc(C(F)(F)F)cc(C(F)(F)F)c1)C2` was tested. Which Potency did it give?
Answer: > 20 µM

Question: For `CN(C)Cc1ccccc1-c1ccc2ncnc(NCc3cccs3)c2c1`, which Potency is on record?
Answer: > 20 µM

Question: For `O=c1c(-c2cc(F)cc(F)c2)nc2cncnc2n1C1CC1`, which Potency is on record?
Answer: > 20 µM

Question: Which Potency does the source give for `O=C(Nc1cccc(F)c1)N1CCC2(CCNCC2)CC1` here?
Answer: > 20 µM

Question: `COc1cccc(Cn2c(=O)c(-c3cn(C)c4ccccc34)nc3cnc(N4CCNCC4)nc32)c1` was tested. Which Potency did it give?
Answer: > 20 µM

Question: How did the Potency turn out when `Cn1cccc1C(=O)N1CCC2(CC1)CN(C(=O)Nc1ccccc1)C2` was run?
Answer: > 20 µM

Question: How did the Potency turn out when `COc1ncc2nc(-c3ccc(F)cc3)c(=O)n(C3CC3)c2n1` was run?
Answer: > 20 µM

Question: With `Cc1cccc(CNc2ccnc(-c3ccoc3)n2)c1` as the compound, how does the Potency read?
Answer: > 20 µM

Question: How did the Potency turn out when `O=C(c1cnccn1)N1CCC2(CCCN(C(c3ccccc3)c3ccccc3)C2)CC1` was run?
Answer: > 20 µM

Question: How did the Potency turn out when `O=c1c(-c2ccc(F)c(F)c2)nc2cncnc2n1-c1ccccc1` was run?
Answer: > 20 µM

Question: How did the Potency turn out when `COc1ccc(Oc2ncc3nc(-c4ccc(Cl)cc4)c(=O)n(C[C@H]4CCCO4)c3n2)cc1` was run?
Answer: > 20 µM
